Assay results from PubChem BioAssay AID1159580 (chemical genetic matrix, 2015).
“And” between values parts separate entries of the source, which are not always exact repeats. Identical values can stand only once. The whole screen tested about 5,500 compounds, of which about 2,000 (36%) were called active. Roughly 18% stayed inconclusive and do not appear here. No stated cut-off is given here; in the data, active means normalized growth mostly below about 0.91 (no sharp cut-off); inconclusive means no clear call, values can overlap the other calls; inactive means mostly above about 0.92. This is one part of the list.

Assay: chemical genetic growth profiling, strain panel (AID 1159580);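 further: tested at 20 µM; growth read once vehicle control cultures reached saturation at 30 °C; 1 = growth at the plate median or of vehicle wells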
Settings: S. cerevisiae deletion strains, growth OD

Measured: normalized growth

Oc1ccc(Cl)c2cccnc12
active: locus YAL021C, strain ccr4, stronger effect = lower value 0.0729 | locus YAL026C, strain drs2, stronger effect = lower value 0.0768 | locus YAL030W, strain snc1, stronger effect = lower value 0.0588 | locus YBL061C, strain skt5, stronger effect = lower value 0.0618 | locus YBR009C, strain hhf1, stronger effect = lower value 0.0586 | locus YBR021W, strain FUR4, stronger effect = lower value 0.11 | locus YBR023C, strain chs3, stronger effect = lower value 0.0665 | locus YBR171W, strain sec66, stronger effect = lower value 0.0765 | locus YBR229C, strain ROT2, stronger effect = lower value 0.0466 | locus YBR231C, strain swc5, stronger effect = lower value 0.0699 | locus YBR279W, strain paf1, stronger effect = lower value 0.0591 | locus YCL011C, strain gbp2, stronger effect = lower value 0.0563 | locus YCL016C, strain dcc1, stronger effect = lower value 0.119 | locus YCL029C, strain bik1, stronger effect = lower value 0.0654 | locus YCL069W, strain vba3, stronger effect = lower value 0.0931 | locus YCR088W, strain abp1, stronger effect = lower value 0.0863 | locus YDL005C, strain med2, stronger effect = lower value 0.14 | locus YDL035C, strain GPR1, stronger effect = lower value 0.0492 | locus YDL040C, strain nat1, stronger effect = lower value 0.169 | locus YDL074C, strain BRE1, stronger effect = lower value 0.0799 | locus YDL101C, strain DUN1, stronger effect = lower value 0.0585 | locus YDL185W, strain tfp1, stronger effect = lower value 0.0618 | locus YDL192W, strain arf1, stronger effect = lower value 0.0648 | locus YDR001C, strain nth1, stronger effect = lower value 0.113 | locus YDR069C, strain doa4, stronger effect = lower value 0.0629 | locus YDR101C, strain arx1, stronger effect = lower value 0.0618 | locus YDR137W, strain rgp1, stronger effect = lower value 0.102 | locus YDR159W, strain sac3, stronger effect = lower value 0.284 | locus YDR162C, strain NBP2, stronger effect = lower value 0.0481 | locus YDR195W, strain ref2 0.112 | locus YDR297W, strain sur2, stronger effect = lower value 0.0577 | locus YDR318W, strain mcm21, stronger effect = lower value 0.0654 | locus YDR334W, strain swr1, stronger effect = lower value 0.0718 | locus YDR335W, strain msn5, stronger effect = lower value 0.0632 | locus YDR388W, stronger effect = lower value 0.0579 | locus YDR392W, strain spt3, stronger effect = lower value 0.12 | locus YDR502C, strain sam2, stronger effect = lower value 0.0635 | locus YEL003W, strain gim4, stronger effect = lower value 0.0561 | locus YEL037C, strain rad23, stronger effect = lower value 0.0834 | locus YEL061C, strain CIN8 (second series), stronger effect = lower value 0.113 | locus YEL061C, strain CIN8, stronger effect = lower value 0.0497 | locus YER015W, strain faa2, stronger effect = lower value 0.0605 | locus YER016W, strain bim1, stronger effect = lower value 0.0613 | locus YER110C, stronger effect = lower value 0.0829 | locus YER111C, strain swi4, stronger effect = lower value 0.0714 | locus YER155C, strain BEM2 (second series), stronger effect = lower value 0.0997 | locus YER155C, strain BEM2, stronger effect = lower value 0.0681 | locus YER167W, strain BCK2, stronger effect = lower value 0.0524 | locus YFR010W, strain ubp6, stronger effect = lower value 0.0733 | locus YGL078C, strain dbp3, stronger effect = lower value 0.0711 | locus YGL086W, strain mad1, stronger effect = lower value 0.0668 | locus YGL167C, strain pmr1, stronger effect = lower value 0.0738 | locus YGL173C, strain kem1, stronger effect = lower value 0.0702 | locus YGL227W, strain vid30, stronger effect = lower value 0.128 | locus YGL240W, strain doc1, stronger effect = lower value 0.0706 | locus YGL248W, strain PDE1, stronger effect = lower value 0.0483 | locus YGL253W, strain hxk2, stronger effect = lower value 0.0835 | locus YGR078C, strain PAC10, stronger effect = lower value 0.0502 | locus YGR135W, strain pre9, stronger effect = lower value 0.066 | locus YGR252W, strain gcn5, stronger effect = lower value 0.174 | locus YHR013C, strain ard1, stronger effect = lower value 0.101 | locus YHR027C, strain rpn1, stronger effect = lower value 0.0624 | locus YHR030C, strain SLT2, stronger effect = lower value 0.0509 and 0.106 | locus YHR079C, strain IRE1 (second series), stronger effect = lower value 0.0587 | locus YHR079C, strain IRE1, stronger effect = lower value 0.127 | locus YHR094C, strain hxt1, stronger effect = lower value 0.0631 | locus YHR129C, strain ARP1, stronger effect = lower value 0.0599 | locus YHR142W, strain chs7, stronger effect = lower value 0.0877 | locus YHR200W, strain rpn10, stronger effect = lower value 0.0662 | locus YIL066C, strain RNR3, stronger effect = lower value 0.0495 | locus YIL073C, strain SPO22, stronger effect = lower value 0.111 | locus YIL125W, strain kgd1, stronger effect = lower value 0.0705 | locus YIR030C, strain dcg1, stronger effect = lower value 0.0597 | locus YJL092W, strain hpr5, stronger effect = lower value 0.0945 | locus YJL095W, strain BCK1 (second series), stronger effect = lower value 0.0605 | locus YJL095W, strain BCK1, stronger effect = lower value 0.0616 and 0.0998 | locus YJL115W, strain asf1, stronger effect = lower value 0.146 | locus YJL129C, strain trk1, stronger effect = lower value 0.0826 | locus YJL134W, strain LCB3, stronger effect = lower value 0.0525 | locus YJL154C, strain vps35, stronger effect = lower value 0.102 | locus YJL164C, strain tpk1, stronger effect = lower value 0.0587 | locus YJL166W, strain qcr8, stronger effect = lower value 0.059 | locus YJL168C, strain set2, stronger effect = lower value 0.0636 | locus YJL187C, strain SWE1 (second series), stronger effect = lower value 0.0476 | locus YJR043C, strain POL32, stronger effect = lower value 0.0636 | locus YJR066W, strain TOR1, stronger effect = lower value 0.0218 | locus YKL009W, strain mrt4, stronger effect = lower value 0.0954 | locus YKL068W, stronger effect = lower value 0.0759 | locus YKL085W, strain MDH1 (second series), stronger effect = lower value 0.0618 | locus YKL085W, strain MDH1, stronger effect = lower value 0.0618 | locus YKL160W, strain elf1, stronger effect = lower value 0.082 | locus YKR001C, strain vps1, stronger effect = lower value 0.0627 | locus YKR026C, strain gcn3, stronger effect = lower value 0.122 | locus YKR091W, strain srl3, stronger effect = lower value 0.135 | locus YLL001W, strain dnm1, stronger effect = lower value 0.0833 | locus YLL026W, stronger effect = lower value 0.0593 | locus YLL041C, strain sdh2, stronger effect = lower value 0.065 | locus YLR027C, strain aat2, stronger effect = lower value 0.0538 | locus YLR039C, strain RIC1, stronger effect = lower value 0.0942 | locus YLR058C, strain SHM2, stronger effect = lower value 0.0495 | locus YLR102C, strain apc9, stronger effect = lower value 0.0664 | locus YLR113W, strain HOG1, stronger effect = lower value 0.168 | locus YLR221C, strain rsa3, stronger effect = lower value 0.0599 | locus YLR258W, strain gsy2, stronger effect = lower value 0.0596 | locus YLR262C, strain YPT6 (second series), stronger effect = lower value 0.108 | locus YLR262C, strain YPT6, stronger effect = lower value 0.103 | locus YLR268W, strain sec22, stronger effect = lower value 0.0689 | locus YLR320W, strain mms22, stronger effect = lower value 0.0776 | locus YLR330W, strain CHS5, stronger effect = lower value 0.0512 | locus YLR342W, strain FKS1 (second series), stronger effect = lower value 0.0673 | locus YLR342W, strain FKS1, stronger effect = lower value 0.0668 | locus YLR357W, strain rsc2, stronger effect = lower value 0.203 | locus YLR370C, strain arc18, stronger effect = lower value 0.0765 | locus YLR371W, strain rom2, stronger effect = lower value 0.066 | locus YLR384C, strain iki3, stronger effect = lower value 0.0582 | locus YLR418C, strain cdc73, stronger effect = lower value 0.0923 | locus YML016C, strain PPZ1, stronger effect = lower value 0.0462 | locus YML032C, strain rad52, stronger effect = lower value 0.0754 | locus YML120C, strain ndi1, stronger effect = lower value 0.0565 | locus YML124C, strain tub3, stronger effect = lower value 0.0612 | locus YMR058W, strain fet3, stronger effect = lower value 0.0641 | locus YMR078C, strain ctf18, stronger effect = lower value 0.0785 | locus YMR125W, strain sto1, stronger effect = lower value 0.244 | locus YMR129W, stronger effect = lower value 0.0599 | locus YMR205C, strain PFK2, stronger effect = lower value 0.12 | locus YMR223W, strain ubp8, stronger effect = lower value 0.0681 | locus YMR231W, strain pep5, stronger effect = lower value 0.0661 | locus YMR263W, strain SAP30, stronger effect = lower value 0.0554 | locus YMR307W, strain GAS1, stronger effect = lower value 0.132 | locus YNL067W, strain RPL9B, stronger effect = lower value 0.049 | locus YNL071W, strain lat1, stronger effect = lower value 0.0622 | locus YNL183C, strain NPR1, stronger effect = lower value 0.0694 | locus YNL209W, strain ssb2, stronger effect = lower value 0.0567 | locus YNL233W, strain BNI4, stronger effect = lower value 0.0547 | locus YNL248C, strain rpa49, stronger effect = lower value 0.194 | locus YNL250W, strain rad50, stronger effect = lower value 0.0731 | locus YNL271C, strain bni1, stronger effect = lower value 0.0769 | locus YNL298W, strain CLA4, stronger effect = lower value 0.076 | locus YNL307C, strain MCK1, stronger effect = lower value 0.0703 | locus YNL322C, strain KRE1 (second series), stronger effect = lower value 0.0667 | locus YNL322C, strain KRE1, stronger effect = lower value 0.0462 | locus YNR049C, strain mso1, stronger effect = lower value 0.0954 | locus YNR052C, strain pop2, stronger effect = lower value 0.065 | locus YOL006C, strain TOP1, stronger effect = lower value 0.117 | locus YOL147C, strain pex11, stronger effect = lower value 0.0602 | locus YOR001W, strain rrp6, stronger effect = lower value 0.0711 | locus YOR061W, strain CKA2, stronger effect = lower value 0.0478 | locus YOR069W, strain VPS5, stronger effect = lower value 0.0472 | locus YOR070C, strain gyp1, stronger effect = lower value 0.0596 | locus YOR080W, strain dia2, stronger effect = lower value 0.0638 | locus YOR083W, strain WHI5, stronger effect = lower value 0.0897 | locus YOR106W, strain vam3, stronger effect = lower value 0.0664 | locus YOR136W, strain idh2, stronger effect = lower value 0.0784 | locus YOR144C, strain elg1, stronger effect = lower value 0.0595 | locus YOR184W, strain ser1, stronger effect = lower value 0.0724 | locus YOR231W, strain MKK1, stronger effect = lower value 0.115 | locus YOR265W, strain rbl2, stronger effect = lower value 0.0564 | locus YOR270C, strain vph1, stronger effect = lower value 0.131 | locus YOR290C, strain snf2, stronger effect = lower value 0.0717 | locus YOR316C, strain cot1, stronger effect = lower value 0.0637 | locus YPL051W, strain arl3, stronger effect = lower value 0.062 | locus YPL055C, strain LGE1, stronger effect = lower value 0.0714 | locus YPL078C, strain atp4, stronger effect = lower value 0.0623 | locus YPL106C, strain sse1, stronger effect = lower value 0.096 | locus YPL240C, strain hsp82, stronger effect = lower value 0.083 | locus YPL256C, strain CLN2, stronger effect = lower value 0.129 | locus YPR119W, strain clb2, stronger effect = lower value 0.0694 | locus YPR141C, strain kar3, stronger effect = lower value 0.0792 | locus YPR163C, strain tif3, stronger effect = lower value 0.0744 | locus YPR167C, strain met16, stronger effect = lower value 0.0645 | strain wtn01, stronger effect = lower value 0.0639
